# About 410 targets per protein were measured; listed, in parts, are those with the strongest signals and a random draw of the rest.
# B1: CSA (Cytisus scoparius), P29257 (protein)
# chain: SEELSFSFTKFKTDQKNLILQRDALITPTGKLQLTTVENGKPAAYSLGRALYSTPIHIWDKSTGDEASFATFFSFVISDAPNPSTAATDGLAFFLAPADTQPQSAGGYLGLFEKDSSYNSSNQIVAVEFDTYYNSAWDPQTNPHIGIDVNTIKSKKVSSWGFKNGNVATVLITYQPSSKSLVASLVYPSGQTSDKTSYIISANVDLKATVPEWVRIGFSATTGQTDNYIETHDILSWSFKSKLPATKN
# What was measured:
# Test in all cases: glycan array binding signal (z-score within array); higher = stronger binding
# Conditions in all cases: glycan notation: IUPAC condensed, linker removed
# [1] = molecular target: Fuc(a1-2)Gal(b1-3)GalNAc(b1-4)[Neu5Ac(a2-3)]Gal(b1-4)Glc
# Method in brief: (§1)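 Glycan array data were curated from 3228 arrays in the Consortium for Functional Glycomics database and kept only where the protein sequence was available. Glycan names were converted to IUPAC-condensed notation, and columns mapping to the same glycan were averaged. The binding signal is a within-array Z-score, averaged across arrays of the same protein sequence at different concentrations or buffers and across linkers. Negative Z-scores can be read as non-binding.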
# [2] = molecular target: Fuc(a1-2)Gal6S(b1-3)GlcNAc6S
# Method in brief: as §1
# [3] = molecular target: Fuc(a1-2)[Gal(a1-3)]Gal(b1-4)[Fuc(a1-3)]Glc
# Method in brief: as §1
# [4] = molecular target: Fuc(a1-2)[GalNAc(a1-3)]Gal(b1-3)GlcNAc(b1-6)GalNAc
# Method in brief: as §1
# [5] = molecular target: Fuc(a1-2)[GalNAc(a1-3)]Gal(b1-4)GlcNAc(b1-3)Gal(b1-4)GlcNAc(b1-3)Gal(b1-4)GlcNAc
# Method in brief: as §1
# [6] = molecular target: Fuc(a1-2)[GalNAc(b1-3)]Gal
# Method in brief: as §1
# [7] = molecular target: Fuc(a1-3)[Gal3S(b1-4)]Glc
# Method in brief: as §1
# Fuc(b1-3)GlcNAc = molecular target: Fuc(b1-3)GlcNAc
# Method in brief: as §1
# Gal(a1-3)Gal(b1-4)Glc = molecular target: Gal(a1-3)Gal(b1-4)Glc
# Method in brief: as §1
# [8] = molecular target: Gal(a1-3)[Gal(a1-4)]Gal(b1-4)GlcNAc
# Method in brief: as §1
# [9] = molecular target: Gal(a1-4)Gal(b1-4)GlcNAc(b1-2)Man(a1-3)[Gal(a1-4)Gal(b1-4)GlcNAc(b1-2)Man(a1-6)]Man(b1-4)GlcNAc(b1-4)GlcNAc
# Method in brief: as §1
# Gal(b1-3)GalNAc = molecular target: Gal(b1-3)GalNAc
# Method in brief: as §1
# [10] = molecular target: Gal(b1-3)GalNAc(b1-3)Gal(a1-4)Gal(b1-4)Glc
# Method in brief: as §1
# [11] = molecular target: Gal(b1-3)GlcNAc(b1-3)Gal(b1-4)GlcNAc(b1-2)Man(a1-3)[Gal(b1-3)GlcNAc(b1-3)Gal(b1-4)GlcNAc(b1-2)Man(a1-6)]Man(b1-4)GlcNAc(b1-4)GlcNAc
# Method in brief: as §1
# [12] = molecular target: Gal(b1-4)GlcNAc(b1-3)Gal(b1-4)GlcNAc(b1-3)GalNAc
# Method in brief: as §1
# [13] = molecular target: Gal(b1-4)GlcNAc(b1-3)GalNAc
# Method in brief: as §1
# Gal3S6S(b1-4)GlcNAc = molecular target: Gal3S6S(b1-4)GlcNAc
# Method in brief: as §1
# GalNAc(a1-3)Gal = molecular target: GalNAc(a1-3)Gal
# Method in brief: as §1
# GalNAc(b1-3)Gal = molecular target: GalNAc(b1-3)Gal
# Method in brief: as §1
# [14] = molecular target: GalNAc(b1-3)Gal(a1-4)Gal(b1-4)GlcNAc
# Method in brief: as §1
# [15] = molecular target: GalNAc(b1-3)Gal(a1-4)Gal(b1-4)GlcNAc(b1-3)Gal(b1-4)Glc
# Method in brief: as §1
# [16] = molecular target: GalNAc(b1-3)Gal(a1-6)Gal(b1-4)Glc
# Method in brief: as §1
# GalNAc(b1-4)GlcNAc = molecular target: GalNAc(b1-4)GlcNAc
# Method in brief: as §1
# [17] = molecular target: GalNAc(b1-4)GlcNAc(b1-2)Man
# Method in brief: as §1
# [18] = molecular target: GalNAc(b1-4)GlcNAc(b1-2)Man(a1-3)[GalNAc(b1-4)GlcNAc(b1-2)Man(a1-6)]Man(b1-4)GlcNAc(b1-4)GlcNAc
# Method in brief: as §1
# [19] = molecular target: GalNAc(b1-4)GlcNAc(b1-3)GalNAc(b1-4)GlcNAc
# Method in brief: as §1
# GalNAc(b1-4)GlcNAc6S = molecular target: GalNAc(b1-4)GlcNAc6S
# Method in brief: as §1
# [20] = molecular target: Glc(a1-4)Glc(a1-4)Glc(a1-4)Glc
# Method in brief: as §1
# [21] = molecular target: GlcNAc(b1-2)Man(a1-3)[GlcNAc(b1-2)Man(a1-6)]Man(b1-4)GlcNAc(b1-4)[Fuc(a1-6)]GlcNAc
# Method in brief: as §1
# [22] = molecular target: GlcNAc(b1-2)Man(a1-3)[GlcNAc(b1-4)][GlcNAc(b1-2)Man(a1-6)]Man(b1-4)GlcNAc(b1-4)GlcNAc
# Method in brief: as §1
# [23] = molecular target: GlcNAc(b1-2)[GlcNAc(b1-4)]Man(a1-3)[GlcNAc(b1-4)][GlcNAc(b1-2)[GlcNAc(b1-6)]Man(a1-6)]Man(b1-4)GlcNAc(b1-4)[Fuc(a1-6)]GlcNAc
# Method in brief: as §1
# [24] = molecular target: GlcNAc(b1-4)Gal(b1-4)GlcNAc
# Method in brief: as §1
# [25] = molecular target: Man(a1-2)Man(a1-3)[Man(a1-2)Man(a1-6)]Man
# Method in brief: as §1
# [26] = molecular target: Man(a1-2)Man(a1-6)[Man(a1-3)]Man(a1-6)[Man(a1-2)Man(a1-2)Man(a1-3)]Man
# Method in brief: as §1
# [27] = molecular target: Man(a1-3)[Man(a1-6)]Man(b1-4)GlcNAc(b1-4)GlcNAc
# Method in brief: as §1
# [28] = molecular target: Man(a1-3)[Man(a1-6)]Man(b1-4)GlcNAc(b1-4)[Fuc(a1-6)]GlcNAc
# Method in brief: as §1
# [29] = molecular target: Neu5Ac(a2-3)Gal(b1-3)GalNAc(b1-4)[Neu5Ac(a2-3)]Gal(b1-4)Glc
# Method in brief: as §1
# [30] = molecular target: Neu5Ac(a2-3)Gal(b1-3)GlcNAc(b1-6)GalNAc
# Method in brief: as §1
# [31] = molecular target: Neu5Ac(a2-3)Gal(b1-3)[Neu5Ac(a2-6)]GalNAc
# Method in brief: as §1
# [32] = molecular target: Neu5Ac(a2-3)Gal(b1-3)[Neu5Ac(a2-6)]GlcNAc(b1-3)[Fuc(a1-3)[Gal(b1-4)]GlcNAc(b1-6)]Gal(b1-4)Glc
# Method in brief: as §1
# [33] = molecular target: Neu5Ac(a2-3)Gal(b1-4)GlcNAc(b1-3)Gal(b1-4)GlcNAc(b1-3)GalNAc
# Method in brief: as §1
# [34] = molecular target: Neu5Ac(a2-6)Gal(b1-4)GlcNAc(b1-3)[Neu5Ac(a2-6)Gal(b1-4)GlcNAc(b1-6)]GalNAc
# Method in brief: as §1
# [35] = molecular target: Neu5Ac(a2-6)Gal(b1-4)GlcNAc(b1-6)GalNAc
# Method in brief: as §1
# [36] = molecular target: Neu5Ac(a2-8)Neu5Ac(a2-8)Neu5Ac(a2-8)Neu5Ac(a2-3)[GalNAc(b1-4)]Gal(b1-4)Glc
# Method in brief: as §1
# [37] = molecular target: Neu5Gc(a2-3)Gal(b1-3)[Fuc(a1-4)]GlcNAc
# Method in brief: as §1
binder,measurement,setting,value
B1,glycan array binding signal (z-score),[1],-0.177
same,glycan array binding signal (z-score),[2],-0.196
same,glycan array binding signal (z-score),[3],-0.201
same,glycan array binding signal (z-score),[4],-0.214
same,glycan array binding signal (z-score),[5],-0.012
same,glycan array binding signal (z-score),[6],4.5
same,glycan array binding signal (z-score),[7],-0.165
same,glycan array binding signal (z-score),Fuc(b1-3)GlcNAc,-0.186
same,glycan array binding signal (z-score),Gal(a1-3)Gal(b1-4)Glc,-0.157
same,glycan array binding signal (z-score),[8],-0.124
same,glycan array binding signal (z-score),[9],-0.162
same,glycan array binding signal (z-score),Gal(b1-3)GalNAc,-0.159
same,glycan array binding signal (z-score),[10],0.019
same,glycan array binding signal (z-score),[11],-0.157
same,glycan array binding signal (z-score),[12],0.306
same,glycan array binding signal (z-score),[13],-0.162
same,glycan array binding signal (z-score),Gal3S6S(b1-4)GlcNAc,-0.186
same,glycan array binding signal (z-score),GalNAc(a1-3)Gal,3.51
same,glycan array binding signal (z-score),GalNAc(b1-3)Gal,2.98
same,glycan array binding signal (z-score),[14],3.35
same,glycan array binding signal (z-score),[15],2.76
same,glycan array binding signal (z-score),[16],4.13
same,glycan array binding signal (z-score),GalNAc(b1-4)GlcNAc,6.99
same,glycan array binding signal (z-score),[17],8.12
same,glycan array binding signal (z-score),[18],3.25
same,glycan array binding signal (z-score),[19],12.4
same,glycan array binding signal (z-score),GalNAc(b1-4)GlcNAc6S,9.73
same,glycan array binding signal (z-score),[20],-0.19
same,glycan array binding signal (z-score),[21],-0.139
same,glycan array binding signal (z-score),[22],-0.238
same,glycan array binding signal (z-score),[23],-0.166
same,glycan array binding signal (z-score),[24],-0.213
same,glycan array binding signal (z-score),[25],-0.234
same,glycan array binding signal (z-score),[26],-0.179
same,glycan array binding signal (z-score),[27],-0.142
same,glycan array binding signal (z-score),[28],-0.225
same,glycan array binding signal (z-score),[29],-0.247
same,glycan array binding signal (z-score),[30],-0.235
same,glycan array binding signal (z-score),[31],-0.159
same,glycan array binding signal (z-score),[32],-0.146
same,glycan array binding signal (z-score),[33],-0.216
same,glycan array binding signal (z-score),[34],-0.172
same,glycan array binding signal (z-score),[35],-0.202
same,glycan array binding signal (z-score),[36],-0.149
same,glycan array binding signal (z-score),[37],-0.202

# From the supplement of paper PMC8728848
